Experimental data taken from ChEMBL document CHEMBL2218924, “A broad activity screen in support of a chemogenomic map for kinase signalling research and drug discovery” (Biochem J, 2013).

What was measured:
[1] = target: T1, Serine/threonine-protein kinase 17A (Homo sapiens) (UniProt Q9UEE5); settings: at 10 µM
T1 sequence (whole entry): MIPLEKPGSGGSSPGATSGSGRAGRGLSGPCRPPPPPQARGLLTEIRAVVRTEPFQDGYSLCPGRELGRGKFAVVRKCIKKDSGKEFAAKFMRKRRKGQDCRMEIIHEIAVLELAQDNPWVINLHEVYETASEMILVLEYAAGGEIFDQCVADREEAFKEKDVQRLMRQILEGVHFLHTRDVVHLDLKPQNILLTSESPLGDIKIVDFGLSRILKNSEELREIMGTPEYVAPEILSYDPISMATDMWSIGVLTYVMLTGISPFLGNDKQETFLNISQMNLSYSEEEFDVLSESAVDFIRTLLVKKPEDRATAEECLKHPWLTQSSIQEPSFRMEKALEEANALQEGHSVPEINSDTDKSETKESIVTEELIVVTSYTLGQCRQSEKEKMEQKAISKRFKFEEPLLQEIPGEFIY

[2] = target: T2, Dual specificity tyrosine-phosphorylation-regulated kinase 2 (Homo sapiens) (UniProt Q92630); settings: at 1 µM
T2 sequence (whole entry): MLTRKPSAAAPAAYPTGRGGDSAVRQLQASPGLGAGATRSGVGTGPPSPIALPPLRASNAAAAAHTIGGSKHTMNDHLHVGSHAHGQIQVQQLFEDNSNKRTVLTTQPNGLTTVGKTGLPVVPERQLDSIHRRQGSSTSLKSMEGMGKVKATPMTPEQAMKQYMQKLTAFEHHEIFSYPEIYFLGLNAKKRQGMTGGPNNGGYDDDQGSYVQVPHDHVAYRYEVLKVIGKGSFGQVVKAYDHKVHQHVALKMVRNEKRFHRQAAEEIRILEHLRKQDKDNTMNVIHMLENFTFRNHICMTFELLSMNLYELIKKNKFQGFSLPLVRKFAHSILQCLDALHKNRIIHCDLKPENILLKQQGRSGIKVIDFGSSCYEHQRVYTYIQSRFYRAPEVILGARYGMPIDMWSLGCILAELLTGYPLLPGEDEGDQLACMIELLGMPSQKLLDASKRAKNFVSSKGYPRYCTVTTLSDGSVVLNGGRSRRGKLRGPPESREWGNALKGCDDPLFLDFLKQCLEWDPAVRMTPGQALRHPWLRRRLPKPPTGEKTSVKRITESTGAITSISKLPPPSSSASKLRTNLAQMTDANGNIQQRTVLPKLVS

[3] = target: T2, Dual specificity tyrosine-phosphorylation-regulated kinase 2 (Homo sapiens); settings: at 10 µM
[4] = target: Epidermal growth factor receptor (Homo sapiens) (UniProt P00533); settings: at 1 µM
[5] = target: Epidermal growth factor receptor (Homo sapiens) (UniProt P00533); settings: at 10 µM
[6] = target: T3, Ephrin type-A receptor 1 (Homo sapiens) (UniProt P21709); settings: at 1 µM
T3 sequence (whole entry): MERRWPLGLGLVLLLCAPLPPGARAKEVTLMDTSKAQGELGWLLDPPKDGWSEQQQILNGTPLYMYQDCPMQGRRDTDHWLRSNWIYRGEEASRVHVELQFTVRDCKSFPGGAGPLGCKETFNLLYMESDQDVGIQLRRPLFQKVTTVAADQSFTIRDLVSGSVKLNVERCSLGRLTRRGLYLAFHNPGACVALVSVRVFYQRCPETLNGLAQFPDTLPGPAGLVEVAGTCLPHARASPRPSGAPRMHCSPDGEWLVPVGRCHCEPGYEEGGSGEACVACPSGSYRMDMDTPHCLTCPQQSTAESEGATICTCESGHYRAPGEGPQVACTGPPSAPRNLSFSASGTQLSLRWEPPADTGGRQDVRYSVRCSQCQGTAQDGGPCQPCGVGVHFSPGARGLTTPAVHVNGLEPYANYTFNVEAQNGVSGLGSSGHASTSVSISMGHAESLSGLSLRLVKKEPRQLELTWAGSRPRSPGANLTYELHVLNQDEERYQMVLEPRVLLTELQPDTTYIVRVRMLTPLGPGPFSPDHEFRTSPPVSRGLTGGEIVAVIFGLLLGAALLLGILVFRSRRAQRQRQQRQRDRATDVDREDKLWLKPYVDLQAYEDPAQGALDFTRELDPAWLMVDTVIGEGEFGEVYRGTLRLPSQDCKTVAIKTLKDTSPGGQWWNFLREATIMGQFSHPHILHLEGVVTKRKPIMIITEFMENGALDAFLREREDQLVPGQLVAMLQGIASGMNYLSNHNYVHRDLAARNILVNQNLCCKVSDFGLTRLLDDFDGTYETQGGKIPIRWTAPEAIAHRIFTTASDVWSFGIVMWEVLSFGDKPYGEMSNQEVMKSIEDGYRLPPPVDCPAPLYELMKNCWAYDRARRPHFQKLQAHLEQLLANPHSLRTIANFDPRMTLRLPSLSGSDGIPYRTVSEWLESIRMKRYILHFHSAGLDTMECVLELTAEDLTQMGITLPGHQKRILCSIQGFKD

[7] = target: T3, Ephrin type-A receptor 1 (Homo sapiens); settings: at 10 µM
[8] = target: Ephrin type-A receptor 2 (Homo sapiens) (UniProt P29317); settings: at 1 µM
[9] = target: Ephrin type-A receptor 2 (Homo sapiens) (UniProt P29317); settings: at 10 µM
[10] = target: T4, Ephrin type-A receptor 3 (Homo sapiens) (UniProt P29320); settings: at 1 µM
T4 sequence (whole entry): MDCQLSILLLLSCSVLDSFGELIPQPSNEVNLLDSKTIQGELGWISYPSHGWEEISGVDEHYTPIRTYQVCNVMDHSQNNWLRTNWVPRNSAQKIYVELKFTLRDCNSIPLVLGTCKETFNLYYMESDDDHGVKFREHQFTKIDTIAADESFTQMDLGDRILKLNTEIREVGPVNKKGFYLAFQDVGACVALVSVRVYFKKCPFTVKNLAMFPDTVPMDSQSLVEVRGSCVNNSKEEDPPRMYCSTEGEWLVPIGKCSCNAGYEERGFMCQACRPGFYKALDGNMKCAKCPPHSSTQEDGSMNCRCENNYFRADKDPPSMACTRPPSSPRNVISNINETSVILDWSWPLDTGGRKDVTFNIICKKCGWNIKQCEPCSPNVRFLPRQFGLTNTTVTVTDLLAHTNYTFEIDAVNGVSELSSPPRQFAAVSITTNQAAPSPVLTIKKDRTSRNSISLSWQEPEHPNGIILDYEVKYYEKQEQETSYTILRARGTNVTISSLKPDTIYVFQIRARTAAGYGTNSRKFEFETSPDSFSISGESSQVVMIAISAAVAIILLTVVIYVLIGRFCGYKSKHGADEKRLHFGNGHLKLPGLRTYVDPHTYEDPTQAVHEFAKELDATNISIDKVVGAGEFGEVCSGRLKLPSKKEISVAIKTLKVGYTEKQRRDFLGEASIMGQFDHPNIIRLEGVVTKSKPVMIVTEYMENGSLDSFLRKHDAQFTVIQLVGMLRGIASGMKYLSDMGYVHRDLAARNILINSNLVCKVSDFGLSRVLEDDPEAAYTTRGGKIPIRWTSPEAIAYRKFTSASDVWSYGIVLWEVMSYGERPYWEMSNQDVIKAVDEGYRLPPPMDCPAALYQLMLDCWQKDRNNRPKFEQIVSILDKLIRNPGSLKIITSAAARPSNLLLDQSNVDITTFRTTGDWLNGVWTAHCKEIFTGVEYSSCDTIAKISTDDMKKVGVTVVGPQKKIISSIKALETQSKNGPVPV

[11] = target: T4, Ephrin type-A receptor 3 (Homo sapiens); settings: at 10 µM
[12] = target: Ephrin type-A receptor 4 (Homo sapiens) (UniProt P54764); settings: at 1 µM
[13] = target: Ephrin type-A receptor 4 (Homo sapiens) (UniProt P54764); settings: at 10 µM
[14] = target: Ephrin type-A receptor 5 (Homo sapiens) (UniProt P54756); settings: at 1 µM
[15] = target: Ephrin type-A receptor 5 (Homo sapiens) (UniProt P54756); settings: at 10 µM
[16] = target: Ephrin type-A receptor 7 (Homo sapiens) (UniProt Q15375); settings: at 1 µM
[17] = target: Ephrin type-A receptor 7 (Homo sapiens) (UniProt Q15375); settings: at 10 µM
[18] = target: T5, Ephrin type-A receptor 8 (Homo sapiens) (UniProt P29322); settings: at 1 µM
T5 sequence (whole entry): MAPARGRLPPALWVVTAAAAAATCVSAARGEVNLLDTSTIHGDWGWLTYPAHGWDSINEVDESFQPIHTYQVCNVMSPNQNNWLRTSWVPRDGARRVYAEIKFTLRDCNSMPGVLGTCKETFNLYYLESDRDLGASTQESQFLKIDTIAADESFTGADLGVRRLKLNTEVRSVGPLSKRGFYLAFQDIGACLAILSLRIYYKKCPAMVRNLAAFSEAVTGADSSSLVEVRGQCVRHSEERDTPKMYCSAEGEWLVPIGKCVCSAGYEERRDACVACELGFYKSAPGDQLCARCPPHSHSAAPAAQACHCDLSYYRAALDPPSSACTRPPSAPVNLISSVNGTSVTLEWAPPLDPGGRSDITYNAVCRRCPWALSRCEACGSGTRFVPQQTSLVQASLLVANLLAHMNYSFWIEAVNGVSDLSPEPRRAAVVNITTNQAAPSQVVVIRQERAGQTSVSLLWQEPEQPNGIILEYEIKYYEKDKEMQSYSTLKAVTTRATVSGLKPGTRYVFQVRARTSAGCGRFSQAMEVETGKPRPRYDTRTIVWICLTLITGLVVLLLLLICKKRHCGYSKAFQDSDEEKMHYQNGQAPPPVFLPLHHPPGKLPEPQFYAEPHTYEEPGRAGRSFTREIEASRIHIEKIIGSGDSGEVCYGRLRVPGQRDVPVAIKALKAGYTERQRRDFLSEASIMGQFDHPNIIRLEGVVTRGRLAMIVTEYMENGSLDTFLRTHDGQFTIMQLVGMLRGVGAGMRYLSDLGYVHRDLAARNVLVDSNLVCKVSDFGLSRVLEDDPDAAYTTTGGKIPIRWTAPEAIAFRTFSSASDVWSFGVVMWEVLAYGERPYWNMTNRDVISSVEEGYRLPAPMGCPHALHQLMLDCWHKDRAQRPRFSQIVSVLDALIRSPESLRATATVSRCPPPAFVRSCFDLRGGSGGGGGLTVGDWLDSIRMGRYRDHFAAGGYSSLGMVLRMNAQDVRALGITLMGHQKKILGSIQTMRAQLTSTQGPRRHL

[19] = target: T5, Ephrin type-A receptor 8 (Homo sapiens); settings: at 10 µM
[20] = target: T6, Ephrin type-B receptor 1 (Homo sapiens) (UniProt P54762); settings: at 1 µM
T6 sequence (whole entry): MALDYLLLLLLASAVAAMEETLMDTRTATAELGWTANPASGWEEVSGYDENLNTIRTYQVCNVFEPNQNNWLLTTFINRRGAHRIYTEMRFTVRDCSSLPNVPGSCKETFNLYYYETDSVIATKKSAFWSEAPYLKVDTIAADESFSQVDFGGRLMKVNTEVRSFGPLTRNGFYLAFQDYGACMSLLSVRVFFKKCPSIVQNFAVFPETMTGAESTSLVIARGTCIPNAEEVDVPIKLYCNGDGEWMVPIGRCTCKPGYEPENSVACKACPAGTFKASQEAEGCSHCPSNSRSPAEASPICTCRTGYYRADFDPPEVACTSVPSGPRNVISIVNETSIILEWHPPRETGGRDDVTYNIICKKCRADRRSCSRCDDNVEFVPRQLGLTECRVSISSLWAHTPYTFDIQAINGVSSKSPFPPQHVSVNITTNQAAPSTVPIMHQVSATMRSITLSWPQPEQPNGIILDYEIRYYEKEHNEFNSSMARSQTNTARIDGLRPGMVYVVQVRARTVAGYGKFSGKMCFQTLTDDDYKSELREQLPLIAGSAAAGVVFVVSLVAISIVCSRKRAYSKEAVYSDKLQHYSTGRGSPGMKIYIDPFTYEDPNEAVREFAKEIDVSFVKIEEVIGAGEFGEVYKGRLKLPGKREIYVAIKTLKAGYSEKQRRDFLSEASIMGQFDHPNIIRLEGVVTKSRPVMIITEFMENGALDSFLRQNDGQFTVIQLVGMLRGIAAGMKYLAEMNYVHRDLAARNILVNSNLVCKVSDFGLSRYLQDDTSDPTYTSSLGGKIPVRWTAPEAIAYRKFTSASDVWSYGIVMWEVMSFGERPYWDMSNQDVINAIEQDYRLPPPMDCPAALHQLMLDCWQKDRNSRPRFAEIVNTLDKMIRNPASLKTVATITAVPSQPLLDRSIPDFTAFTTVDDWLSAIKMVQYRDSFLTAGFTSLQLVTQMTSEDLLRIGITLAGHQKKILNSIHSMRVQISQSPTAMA

Ephrin type-A receptor 4 (Homo sapiens), sequence (P54764 whole entry): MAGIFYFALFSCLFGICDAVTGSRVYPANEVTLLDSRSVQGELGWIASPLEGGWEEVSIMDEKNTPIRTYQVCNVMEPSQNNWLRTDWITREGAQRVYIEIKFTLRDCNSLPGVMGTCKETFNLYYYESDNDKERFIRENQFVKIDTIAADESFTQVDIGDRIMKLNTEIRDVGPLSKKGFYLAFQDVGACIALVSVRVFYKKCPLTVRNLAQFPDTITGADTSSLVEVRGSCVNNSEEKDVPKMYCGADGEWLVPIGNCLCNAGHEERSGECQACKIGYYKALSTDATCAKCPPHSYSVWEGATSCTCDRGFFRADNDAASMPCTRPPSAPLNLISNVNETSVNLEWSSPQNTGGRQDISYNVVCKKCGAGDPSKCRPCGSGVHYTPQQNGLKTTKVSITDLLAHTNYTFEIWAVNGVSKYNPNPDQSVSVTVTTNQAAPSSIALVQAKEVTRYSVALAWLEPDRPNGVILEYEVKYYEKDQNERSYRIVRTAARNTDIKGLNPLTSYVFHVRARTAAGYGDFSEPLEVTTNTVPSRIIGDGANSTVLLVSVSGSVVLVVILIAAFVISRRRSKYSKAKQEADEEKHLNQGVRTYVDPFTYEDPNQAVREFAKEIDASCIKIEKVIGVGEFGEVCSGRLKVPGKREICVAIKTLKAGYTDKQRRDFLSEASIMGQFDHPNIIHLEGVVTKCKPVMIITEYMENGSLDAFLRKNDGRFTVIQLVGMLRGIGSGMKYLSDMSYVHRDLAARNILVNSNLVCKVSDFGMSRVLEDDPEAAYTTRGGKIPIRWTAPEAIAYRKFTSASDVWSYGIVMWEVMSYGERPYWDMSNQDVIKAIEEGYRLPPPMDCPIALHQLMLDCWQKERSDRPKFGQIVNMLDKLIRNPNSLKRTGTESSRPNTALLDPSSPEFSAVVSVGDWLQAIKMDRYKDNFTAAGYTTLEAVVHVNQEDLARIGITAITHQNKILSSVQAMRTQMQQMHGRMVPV
Ephrin type-A receptor 7 (Homo sapiens), sequence (Q15375 28-998 limits assumed): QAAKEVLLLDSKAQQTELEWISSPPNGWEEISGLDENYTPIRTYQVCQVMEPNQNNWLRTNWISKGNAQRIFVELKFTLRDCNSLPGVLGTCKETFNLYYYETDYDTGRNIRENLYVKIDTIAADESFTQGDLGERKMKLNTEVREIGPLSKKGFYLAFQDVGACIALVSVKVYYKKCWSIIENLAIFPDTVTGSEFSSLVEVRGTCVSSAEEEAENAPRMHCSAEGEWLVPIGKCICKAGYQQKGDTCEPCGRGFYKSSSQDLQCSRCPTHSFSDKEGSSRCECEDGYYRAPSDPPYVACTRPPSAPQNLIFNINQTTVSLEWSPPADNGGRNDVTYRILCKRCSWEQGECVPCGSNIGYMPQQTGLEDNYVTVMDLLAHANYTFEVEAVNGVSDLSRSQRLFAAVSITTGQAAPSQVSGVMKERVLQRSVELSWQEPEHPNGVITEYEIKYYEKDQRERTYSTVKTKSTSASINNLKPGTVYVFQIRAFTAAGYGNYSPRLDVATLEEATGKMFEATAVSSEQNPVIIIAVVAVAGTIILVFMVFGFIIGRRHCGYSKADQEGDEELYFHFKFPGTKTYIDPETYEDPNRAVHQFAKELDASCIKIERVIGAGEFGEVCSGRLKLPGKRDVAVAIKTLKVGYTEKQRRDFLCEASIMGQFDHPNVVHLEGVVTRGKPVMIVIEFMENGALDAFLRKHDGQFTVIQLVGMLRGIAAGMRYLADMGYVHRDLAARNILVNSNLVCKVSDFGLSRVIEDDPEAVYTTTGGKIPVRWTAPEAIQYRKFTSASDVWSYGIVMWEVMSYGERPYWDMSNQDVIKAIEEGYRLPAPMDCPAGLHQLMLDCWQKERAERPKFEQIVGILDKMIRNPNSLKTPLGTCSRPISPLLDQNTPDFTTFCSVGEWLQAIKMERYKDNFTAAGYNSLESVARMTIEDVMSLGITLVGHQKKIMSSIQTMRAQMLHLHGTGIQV
Ephrin type-A receptor 5 (Homo sapiens), sequence (P54756 whole entry): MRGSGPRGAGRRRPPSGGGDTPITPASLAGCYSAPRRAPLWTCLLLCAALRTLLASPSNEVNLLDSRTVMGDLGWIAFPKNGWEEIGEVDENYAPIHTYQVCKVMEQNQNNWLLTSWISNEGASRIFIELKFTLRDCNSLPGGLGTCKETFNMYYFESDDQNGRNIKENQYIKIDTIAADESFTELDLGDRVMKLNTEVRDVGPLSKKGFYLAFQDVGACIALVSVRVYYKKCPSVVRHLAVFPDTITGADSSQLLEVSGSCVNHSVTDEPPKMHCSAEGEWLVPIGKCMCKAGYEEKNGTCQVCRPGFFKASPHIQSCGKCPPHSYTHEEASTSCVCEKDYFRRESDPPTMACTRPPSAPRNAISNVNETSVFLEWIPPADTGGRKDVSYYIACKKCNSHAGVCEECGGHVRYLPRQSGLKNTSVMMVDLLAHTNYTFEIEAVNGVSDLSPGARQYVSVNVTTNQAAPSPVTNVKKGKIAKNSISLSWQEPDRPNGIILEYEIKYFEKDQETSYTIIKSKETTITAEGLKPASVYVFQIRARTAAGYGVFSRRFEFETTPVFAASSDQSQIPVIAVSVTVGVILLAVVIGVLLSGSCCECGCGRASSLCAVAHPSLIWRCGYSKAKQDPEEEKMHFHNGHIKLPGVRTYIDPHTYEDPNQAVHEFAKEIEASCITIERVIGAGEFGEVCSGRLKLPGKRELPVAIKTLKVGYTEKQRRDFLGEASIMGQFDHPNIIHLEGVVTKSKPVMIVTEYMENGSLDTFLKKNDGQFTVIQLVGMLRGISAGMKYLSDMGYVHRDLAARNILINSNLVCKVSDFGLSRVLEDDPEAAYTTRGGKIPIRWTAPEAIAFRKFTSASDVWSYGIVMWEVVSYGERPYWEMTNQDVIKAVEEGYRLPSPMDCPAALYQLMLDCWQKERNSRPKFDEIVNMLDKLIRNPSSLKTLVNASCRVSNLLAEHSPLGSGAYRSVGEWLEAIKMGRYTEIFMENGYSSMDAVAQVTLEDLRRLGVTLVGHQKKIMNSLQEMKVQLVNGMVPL
Ephrin type-A receptor 2 (Homo sapiens), sequence (P29317 whole entry): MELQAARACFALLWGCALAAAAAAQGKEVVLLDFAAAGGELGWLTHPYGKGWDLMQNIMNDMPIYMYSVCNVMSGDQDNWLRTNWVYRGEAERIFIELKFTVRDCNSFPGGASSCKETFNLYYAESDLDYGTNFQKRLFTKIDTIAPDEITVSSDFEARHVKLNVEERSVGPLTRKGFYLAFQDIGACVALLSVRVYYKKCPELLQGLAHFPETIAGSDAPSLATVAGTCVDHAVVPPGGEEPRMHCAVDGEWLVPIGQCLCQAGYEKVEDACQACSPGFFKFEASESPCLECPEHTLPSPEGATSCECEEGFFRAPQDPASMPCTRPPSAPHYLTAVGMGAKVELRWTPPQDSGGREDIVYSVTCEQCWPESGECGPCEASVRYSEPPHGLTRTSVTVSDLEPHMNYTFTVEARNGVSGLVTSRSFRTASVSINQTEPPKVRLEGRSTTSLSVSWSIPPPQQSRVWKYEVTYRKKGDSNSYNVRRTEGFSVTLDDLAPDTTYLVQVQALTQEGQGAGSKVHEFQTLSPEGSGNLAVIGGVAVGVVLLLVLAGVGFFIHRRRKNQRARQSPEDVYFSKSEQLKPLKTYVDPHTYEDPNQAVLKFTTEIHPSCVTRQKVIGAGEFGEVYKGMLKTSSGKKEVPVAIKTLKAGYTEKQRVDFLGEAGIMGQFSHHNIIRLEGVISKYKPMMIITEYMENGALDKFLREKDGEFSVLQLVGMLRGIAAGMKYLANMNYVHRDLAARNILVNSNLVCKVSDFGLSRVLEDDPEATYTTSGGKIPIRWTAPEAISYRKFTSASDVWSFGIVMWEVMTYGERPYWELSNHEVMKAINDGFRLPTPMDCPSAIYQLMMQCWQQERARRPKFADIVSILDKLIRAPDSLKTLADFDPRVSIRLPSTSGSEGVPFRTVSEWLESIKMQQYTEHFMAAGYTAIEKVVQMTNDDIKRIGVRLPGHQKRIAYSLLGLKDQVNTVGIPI

| SMILES | residual activity [1] [%] | residual activity [2] [%] | residual activity [3] [%] | residual activity [4] [%] | residual activity [5] [%] | residual activity [6] [%] | residual activity [7] [%] | residual activity [8] [%] | residual activity [9] [%] | residual activity [10] [%] | residual activity [11] [%] | residual activity [12] [%] | residual activity [13] [%] | residual activity [14] [%] | residual activity [15] [%] | residual activity [16] [%] | residual activity [17] [%] | residual activity [18] [%] | residual activity [19] [%] | residual activity [20] [%] |
| --- | --- | --- | --- | --- | --- | --- | --- | --- | --- | --- | --- | --- | --- | --- | --- | --- | --- | --- | --- | --- |
| COc1cc2ncnc(Nc3ccc(Oc4ccccc4)cc3)c2cc1OC | 124 | 99 | 95 | -1 | -2 | 98 | 81 | 95 | 116 | 98 | 106 | 107 | 103 | 130 | 89 | 102 | 84 | 91 | 65 | 110 |
| O=C1NC(=O)c2cc(Nc3ccc(F)cc3)c(Nc3ccc(F)cc3)cc21 | 64 | 105 | 101 |  |  | 69 | 52 | 100 | 80 | 104 | 76 | 100 | 83 | 93 | 71 | 74 | 21 | 87 | 56 | 82 |
